Source: PubChem BioAssay
For some assays here: Potency and affinity values are given separately. Calls of active or inactive are those of the source.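 The calls were made as follows, unless noted: active = primary screen active and over 50% activation in each of two duplicate runs; inactive = the rest.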

What was measured:
[1] = tested on: TRPC4 beta (transient receptor potential cation channel C4), mouse; assay: activators of mouse TRPC4 channel, confirmation, cell-based, Fluo4 calcium, HEK293 TRPC4beta/mu-opioid, duplicates, 10 µM (AID 2426;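 active = fluorescence ratio normalized to control raised more than 50% in primary screen plus both repeat runs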); conditions: Fluo4 calcium fluorescence, at 10 µM; hits give high values
[2] = tested on: transient receptor potential cation channel C4 beta (TRPC4), mouse; assay: activators of mouse TRPC4 channel, confirmation, cell-based, second round, Fluo4, HEK293 TRPC4beta/mu-opioid, 1 µM (AID 2461); conditions: Fluo4 calcium fluorescence, at 1 µM; hits give high values
[3] = tested on: TRPC4 (transient receptor potential cation channel C4 beta), mouse; assay: positive allosteric modulators of mouse TRPC4, confirmation, cell-based, second round, Fluo-4, HEK293 TRPC4beta/mu-opioid, 1 µM (AID 2554;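 active = primary screen hit whose fluorescence ratio, in both repeats, exceeds the weak agonist control mean by 3 SD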); conditions: DAMGO EC20, Fluo-4 calcium flux, at 1 µM; hits give high values
[4] = tested on: TRPC4 beta (transient receptor potential cation channel C4), mouse; assay: positive allosteric modulators of mouse TRPC4, confirmation, cell-based, Fluo-4, HEK293 TRPC4beta/mu-opioid (AID 2555;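 active = primary screen hit whose calcium fluorescence ratio, in both repeats, exceeds the weak agonist control mean by 3 SD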); conditions: DAMGO EC20, Fluo-4 calcium flux, at 10 µM; hits give high values
[5] = target: Short transient receptor potential channel 4 (Mus musculus) (UniProt Q9QUQ5); assay: inhibitors of mouse TRPC4 channel, confirmation, cell-based, Fluo4, HEK293 TRPC4beta/mu-opioid (AID 2636;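 active = calcium signal cut by more than 3 SD below the full-agonist control yet still positive, in both repeats and the earlier primary screen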); conditions: DAMGO, Fluo4 calcium flux, at 10 µM; hits give high values
Short transient receptor potential channel 4 (Mus musculus), sequence (Q9QUQ5 whole entry, looked up): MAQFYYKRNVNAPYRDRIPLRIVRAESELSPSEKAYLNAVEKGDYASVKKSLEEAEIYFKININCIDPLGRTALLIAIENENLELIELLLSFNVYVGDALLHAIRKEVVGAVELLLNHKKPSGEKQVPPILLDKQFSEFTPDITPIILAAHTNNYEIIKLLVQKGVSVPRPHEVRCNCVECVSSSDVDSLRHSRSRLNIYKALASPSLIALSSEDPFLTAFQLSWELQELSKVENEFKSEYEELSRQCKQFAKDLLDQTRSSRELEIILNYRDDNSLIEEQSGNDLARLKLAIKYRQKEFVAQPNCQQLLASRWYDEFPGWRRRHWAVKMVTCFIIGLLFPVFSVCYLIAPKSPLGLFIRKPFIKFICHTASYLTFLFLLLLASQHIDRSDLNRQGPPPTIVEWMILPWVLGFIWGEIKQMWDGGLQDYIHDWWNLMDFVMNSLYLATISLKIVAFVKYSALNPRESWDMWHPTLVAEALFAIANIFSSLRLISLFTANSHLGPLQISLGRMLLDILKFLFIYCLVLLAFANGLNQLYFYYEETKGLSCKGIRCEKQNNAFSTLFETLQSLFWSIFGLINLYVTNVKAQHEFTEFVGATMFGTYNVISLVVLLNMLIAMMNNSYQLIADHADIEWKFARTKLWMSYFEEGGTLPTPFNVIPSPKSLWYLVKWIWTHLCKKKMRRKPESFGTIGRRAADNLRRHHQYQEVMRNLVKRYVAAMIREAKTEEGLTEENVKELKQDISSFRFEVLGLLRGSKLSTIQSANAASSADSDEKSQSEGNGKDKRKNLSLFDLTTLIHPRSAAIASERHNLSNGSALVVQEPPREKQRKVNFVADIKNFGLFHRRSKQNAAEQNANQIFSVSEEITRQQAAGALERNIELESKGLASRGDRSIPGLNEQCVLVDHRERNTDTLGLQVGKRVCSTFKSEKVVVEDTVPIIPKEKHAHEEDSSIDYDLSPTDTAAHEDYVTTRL

[6] = target: Short transient receptor potential channel 4 (Mus musculus) (UniProt Q9QUQ5); assay: inhibitors of mouse TRPC4 channel, confirmation, cell-based, second round, Fluo4, HEK293 TRPC4beta/mu-opioid, 1 µM (AID 2637;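 active = calcium signal ratio cut to more than 3 SD under the fully stimulated control mean yet still positive, in both repeats and the primary screen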); conditions: Fluo4 calcium flux, DAMGO, at 1 µM; hits give high values
[7] = target: Short transient receptor potential channel 4 (Mus musculus) (UniProt Q9QUQ5); assay: mouse TRPC4 channel activators, dose response, cell-based, HEK293 TRPC4/mu-opioid, Fluo-4 calcium (AID 434937;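 active = primary screen activator hit with a dose response curve and TRPC4 channel activation at any tested dose; inactive = no activation, no dose response, or not a primary hit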)
[8] = target: Short transient receptor potential channel 4 (Mus musculus) (UniProt Q9QUQ5); assay: TRPC4 positive allosteric modulators, dose response, cell-based, HEK293 TRPC4/mu-opioid, Fluo-4 calcium, EC20 DAMGO (AID 434941;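 active = earlier screen potentiator hit that boosts the TRPC4 ion channel at some dose, with a dose response; inactive = no potentiation, no dose response, or not a prior hit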;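 also: calcium entry triggered by an EC20 dose of DAMGO at the co-expressed mu-opioid receptor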)
[9] = target: Short transient receptor potential channel 4 (Mus musculus) (UniProt Q9QUQ5); assay: mouse TRPC4 channel inhibitors, dose response, cell-based, HEK293 TRPC4/mu-opioid, Fluo-4 calcium (AID 434942;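 active = primary screen inhibitor hit that blocks the TRPC4 channel at some tested dose, yielding a dose curve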)
[10] = target: Short transient receptor potential channel 6 (Mus musculus) (UniProt Q61143); assay: inhibition of mouse TRPC6 channel, confirmation, selectivity assay for TRPC4 inhibitor project, cell-based, HEK293, membrane potential dye, duplicate (AID 434948;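 active = active in primary screen and both duplicates, each dropping signal beyond three positive-control SD with fluorescence still positive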); conditions: HEK293 TRPC6, membrane potential dye fluorescence, at 10 µM, stimulated with maximal-effect acetylcholine; hits give high values
Short transient receptor potential channel 6 (Mus musculus), sequence (Q61143 whole entry, looked up): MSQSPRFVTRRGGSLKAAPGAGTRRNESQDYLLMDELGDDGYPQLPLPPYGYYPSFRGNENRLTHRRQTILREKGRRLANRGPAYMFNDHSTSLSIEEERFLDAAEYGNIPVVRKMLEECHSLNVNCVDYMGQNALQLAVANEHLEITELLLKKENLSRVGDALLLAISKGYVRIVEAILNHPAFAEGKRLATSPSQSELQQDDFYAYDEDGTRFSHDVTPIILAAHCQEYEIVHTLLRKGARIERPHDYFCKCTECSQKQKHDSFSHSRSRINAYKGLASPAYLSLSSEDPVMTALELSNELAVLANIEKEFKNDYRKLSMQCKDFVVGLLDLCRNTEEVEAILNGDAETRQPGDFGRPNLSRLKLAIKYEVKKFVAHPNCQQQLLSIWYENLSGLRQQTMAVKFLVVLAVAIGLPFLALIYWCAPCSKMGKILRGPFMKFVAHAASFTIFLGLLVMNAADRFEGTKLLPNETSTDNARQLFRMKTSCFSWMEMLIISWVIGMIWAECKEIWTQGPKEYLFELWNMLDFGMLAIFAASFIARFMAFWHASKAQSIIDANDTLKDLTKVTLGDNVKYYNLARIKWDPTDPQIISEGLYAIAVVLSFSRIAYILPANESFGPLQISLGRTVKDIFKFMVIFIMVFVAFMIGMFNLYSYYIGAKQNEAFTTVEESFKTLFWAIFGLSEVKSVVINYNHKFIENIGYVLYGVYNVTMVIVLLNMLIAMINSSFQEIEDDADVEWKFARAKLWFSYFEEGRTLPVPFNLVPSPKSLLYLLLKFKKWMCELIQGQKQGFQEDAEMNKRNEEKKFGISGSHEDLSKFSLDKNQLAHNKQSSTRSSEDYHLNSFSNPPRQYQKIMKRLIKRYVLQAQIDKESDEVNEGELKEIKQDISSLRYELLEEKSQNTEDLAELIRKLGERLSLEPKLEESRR

[11] = target: Short transient receptor potential channel 6 (Mus musculus) (UniProt Q61143); assay: activation of mouse TRPC6 channel, confirmation, selectivity assay for TRPC4 activator project, cell-based, HEK293, membrane potential dye, duplicate (AID 434950;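 active = membrane potential signal rise above negative control mean plus 3 SD in both duplicates, also active in the earlier TRPC4 screen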;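 as to activation: 0% = buffer only wells and 100% = acetylcholine maximal-effect wells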); conditions: HEK293 TRPC6, membrane potential fluorescence, at 10 µM; hits give high values
[12] = target: Short transient receptor potential channel 6 (Mus musculus) (UniProt Q61143); assay: TRPC6 potentiation by TRPC4 potentiator hits, confirmation, selectivity assay for TRPC4 potentiator project, HEK293 cells, membrane potential dye, duplicate (AID 434952;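 active = compound raising the membrane signal above positive-control mean plus 3 SD in both repeats, and a primary screen hit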); conditions: HEK293 TRPC6, membrane potential dye fluorescence, at 10 µM, maximal acetylcholine added after compound; hits give high values
[13] = target: Short transient receptor potential channel 4 (Mus musculus) (UniProt Q9QUQ5); assay: calcium flux activators in TRPC4/5HT1a cells, counter-screen for TRPC4 activator project, cell-based, second counter screen, HEK293 TRPC4/5HT1a, Fluo-4 (AID 434977;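 active = calcium signal rise above buffer-control mean plus 5 SD in both duplicates, and also a hit in the primary screen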;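 as to activation: plate controls were assay buffer for no effect and maximal serotonin response for full effect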); conditions: Fluo-4 calcium flux, at 10 µM; hits give high values
[14] = calcium flux inhibitors in TRPC4/5HT1a cells, confirmation, counter-screen for TRPC4 inhibitor project, cell-based, second counter screen, HEK293 TRPC4/5HT1a, Fluo-4 (AID 434978;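 active = primary screen active whose calcium signal fell more than 3 SD beyond the full-serotonin control mean in both duplicate plates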;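 as to outcome: serotonin given first at submaximal then at maximal dose after compound preincubation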); conditions: Fluo-4 calcium flux, at 10 µM, serotonin added to trigger calcium flux; hits give high values
[15] = tested on: TRPC4 (mouse), co-expressed with 5HT1a in HEK293; assay: calcium flux potentiators in TRPC4/5HT1a cells, confirmation, counter-screen for TRPC4 potentiator project, cell-based, second counter screen, HEK293 TRPC4/5HT1a, Fluo-4 (AID 434979;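 active = signal rise over 3 SD above mean of control wells given weak agonist, in both repeats and first screen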); conditions: Fluo-4 calcium flux, at 10 µM, serotonin added at its EC20 dose; hits give high values
[16] = calcium flux activation in mu-opioid HEK293 cells, confirmation, counter-screen for TRPC4 activator project, cell-based, HEK293 mu-opioid receptor line (AID 449723;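 active = hit in primary screen, with calcium signal over 5 SD above buffer well mean in both duplicates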;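 also: counter screen cells carry the mu-opioid receptor alone and lack TRPC4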); conditions: Fluo-4 calcium fluorescence, at 10 µM; hits give high values
[17] = calcium flux enhancement in mu-opioid HEK293 cells, confirmation, counter-screen for TRPC4 allosteric potentiator project, cell-based, HEK293 mu-opioid receptor line (AID 449724;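 active = calcium signal rise more than 3 SD above the low-dose agonist control mean, in both duplicate plates and the primary screen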); conditions: Fluo-4 calcium flux, at 10 µM, compound added before EC20 DAMGO stimulus; hits give high values

CC1=CC(=O)C(C(C)C)=C/C1=N/OS(=O)(=O)c1ccccc1
active: potentiation [4] 23% | potentiation [15] 64.1%
inactive: outcome [1] | outcome [2] | outcome [3] | outcome [5] | outcome [6] | outcome [7] | outcome [8] | outcome [9] | outcome [10] | outcome [11] | outcome [12] | outcome [13] | outcome [14] | outcome [16] | outcome [17]

CCCn1c(NCc2cc(OC)ccc2OC)nc2ccccc21
inactive: outcome [1] | outcome [2] | outcome [3] | outcome [4] | outcome [5] | outcome [6] | outcome [7] | outcome [8] | outcome [9] | outcome [10] | outcome [11] | outcome [12] | outcome [13] | outcome [14] | outcome [15] | outcome [16] | outcome [17]

O=[N+]([O-])c1ccc2c(c1)C=C1CCCCC1(N1CCCC1)O2 (configuration not stated)
inactive: outcome [1] | outcome [2] | outcome [3] | outcome [4] | outcome [5] | outcome [6] | outcome [7] | outcome [8] | outcome [9] | outcome [10] | outcome [11] | outcome [12] | outcome [13] | outcome [14] | outcome [15] | outcome [16] | outcome [17]

CCN1C(=O)/C(=C\N2CCCc3ccccc32)SC1=S
inactive: outcome [1] | outcome [2] | outcome [3] | outcome [4] | outcome [5] | outcome [6] | outcome [7] | outcome [8] | outcome [9] | outcome [10] | outcome [11] | outcome [12] | outcome [13] | outcome [14] | outcome [15] | outcome [16] | outcome [17]

O=[N+]([O-])c1ccc(N2CCCC2)nc1N1CCCC1
inactive: outcome [1] | outcome [2] | outcome [3] | outcome [4] | outcome [5] | outcome [6] | outcome [7] | outcome [8] | outcome [9] | outcome [10] | outcome [11] | outcome [12] | outcome [13] | outcome [14] | outcome [15] | outcome [16] | outcome [17]

COc1cccc(NC(=O)COc2c(F)c(F)c(C(F)(F)F)c(F)c2F)c1
inactive: outcome [1] | outcome [2] | outcome [3] | outcome [4] | outcome [5] | outcome [6] | outcome [7] | outcome [8] | outcome [9] | outcome [10] | outcome [11] | outcome [12] | outcome [13] | outcome [14] | outcome [15] | outcome [16] | outcome [17]

NCCc1nnc(SCc2ccccc2)o1
inactive: outcome [1] | outcome [2] | outcome [3] | outcome [4] | outcome [5] | outcome [6] | outcome [7] | outcome [8] | outcome [9] | outcome [10] | outcome [11] | outcome [12] | outcome [13] | outcome [14] | outcome [15] | outcome [16] | outcome [17]

CC1(C)Cc2nc3oc4c(=O)n(CC(=O)Nc5ccccc5)cnc4c3cc2CO1
inactive: outcome [1] | outcome [2] | outcome [3] | outcome [4] | outcome [5] | outcome [6] | outcome [7] | outcome [8] | outcome [9] | outcome [10] | outcome [11] | outcome [12] | outcome [13] | outcome [14] | outcome [15] | outcome [16] | outcome [17]

O=C(CN1CCCC1)N1c2ccccc2Sc2ccc(C(F)(F)F)cc21
inactive: outcome [1] | outcome [2] | outcome [3] | outcome [4] | outcome [5] | outcome [6] | outcome [7] | outcome [8] | outcome [9] | outcome [10] | outcome [11] | outcome [12] | outcome [13] | outcome [14] | outcome [15] | outcome [16] | outcome [17]

CNc1oc(-c2ccccc2Cl)nc1P(=O)(c1ccccc1)c1ccccc1
inactive: outcome [1] | outcome [2] | outcome [3] | outcome [4] | outcome [5] | outcome [6] | outcome [7] | outcome [8] | outcome [9] | outcome [10] | outcome [11] | outcome [12] | outcome [13] | outcome [14] | outcome [15] | outcome [16] | outcome [17]

CCOC(=O)C1=C(C)N(c2ccccc2)C(=O)NC1c1cccc([N+](=O)[O-])c1 (configuration not stated)
active: potentiation [15] 9.17%
inactive: outcome [1] | outcome [2] | outcome [3] | outcome [4] | outcome [5] | outcome [6] | outcome [7] | outcome [8] | outcome [9] | outcome [10] | outcome [11] | outcome [12] | outcome [13] | outcome [14] | outcome [16] | outcome [17]

CCn1c(/C=C/Nc2ccccc2)[n+](CC)c2ccc(Cl)cc21
inactive: outcome [1] | outcome [2] | outcome [3] | outcome [4] | outcome [5] | outcome [6] | outcome [7] | outcome [8] | outcome [9] | outcome [10] | outcome [11] | outcome [12] | outcome [13] | outcome [14] | outcome [15] | outcome [16] | outcome [17]

CCc1nc2ccccc2n1Cc1ccc(F)cc1
inactive: outcome [1] | outcome [2] | outcome [3] | outcome [4] | outcome [5] | outcome [6] | outcome [7] | outcome [8] | outcome [9] | outcome [10] | outcome [11] | outcome [12] | outcome [13] | outcome [14] | outcome [15] | outcome [16] | outcome [17]

Oc1c(Br)cc(C2N=C(c3ccccc3Cl)NO2)cc1Br (configuration not stated)
inactive: outcome [1] | outcome [2] | outcome [3] | outcome [4] | outcome [5] | outcome [6] | outcome [7] | outcome [8] | outcome [9] | outcome [10] | outcome [11] | outcome [12] | outcome [13] | outcome [14] | outcome [15] | outcome [16] | outcome [17]

Oc1ccccc1-c1cc(-c2ccco2)[nH]n1
inactive: outcome [1] | outcome [2] | outcome [3] | outcome [4] | outcome [5] | outcome [6] | outcome [7] | outcome [8] | outcome [9] | outcome [10] | outcome [11] | outcome [12] | outcome [13] | outcome [14] | outcome [15] | outcome [16] | outcome [17]

O=C(C1CCN(S(=O)(=O)c2cccnc2)CC1)N1CCN(c2ccc(Cl)cc2)CC1
inactive: outcome [1] | outcome [2] | outcome [3] | outcome [4] | outcome [5] | outcome [6] | outcome [7] | outcome [8] | outcome [9] | outcome [10] | outcome [12] | outcome [15] | outcome [16] | outcome [17]
active: activation [11] 35.5% | activation [13] 29.8% | inhibition [14] 42.4%
